Each structure is given as a SMILES string. Hit rate of the full screen: of about 15,000 compounds, about 60 (0.4%) were called active. Only a selection was taken, and actives are over-represented in it overall. A number with no mark means an inactive call. No stated cut-off is given here; in the data, active means activation above about 2.2%; inactive means the rest.

The experiment can be described thus: agonists of NOTCH signaling (AID 434982). The note with it: NOTCH signaling luciferase reporter cells, luminescence; at 2.5 µM; hits give high values. A general note: A reporter such as luciferase makes a cellular process visible.
With `CCCCc1ccc(-n2c(-c3ccc(F)cc3)coc2=O)cc1`, the activation is -0.29%.

As to `Cc1nc2ccccn2c1C(=O)N/N=C/c1cn(-c2ccccc2)nc1-c1cccs1`, the activation is -0.2%.

`Cc1c(NC(=S)Nc2ccccc2)c(=O)n(-c2ccccc2)n1C`: the activation was -0.19%.

In the case of `N#C/C=C/c1ccc(C(F)(F)F)cc1[N+](=O)[O-]`, the activation was -0.41%.

As to `COC(=O)c1ccc(S(=O)(=O)N2CCN(c3ccc([N+](=O)[O-])cn3)CC2)n1C`, the activation is 0.16%.

With `CCOC(=O)/C=C(/Nc1ccccc1SC)c1ccccc1`, the activation is -0.36%.

Take `NNC(=O)c1csc(-c2ccc(C(F)(F)F)cn2)n1`: the activation was -0.19%.

Take `Cn1nccc1NC(=O)CC(CC(=O)O)c1ccccc1` (stereo not given): the activation was 0.57%.

`COCCCN/C(SCc1c(F)cccc1Cl)=C(\C#N)C(N)=O`: the activation is 0.49%.

Consider `Cc1[nH]c2c(F)cc(F)cc2c(=O)c1I`, for which the activation was -0.36%.

For the compound `CCOC(=O)C(O)(NC(=O)Nc1ccccc1)C(F)(F)F` (stereo not given), the activation was -0.73%.

In the case of `COc1cc(CC/C(C)=N/O)ccc1O`, the activation was 0.52%.

With `CC(C)S(=O)(=O)c1cscc1N/C=C(/C#N)C(=O)C1CC1`, the activation was 0%.

For the compound `O=S(=O)(NC1Cc2ccccc2C1)c1ccc(-c2csnn2)cc1`, the activation is -0.03%.

For the compound `COC(OC)c1ccc(C#N)c(SCC(=O)Nc2ccc(C(F)(F)F)cc2)n1`, the activation was -0.25%.

Consider `CN(NS(=O)(=O)c1ccc(C(F)(F)F)cc1)c1cnn(C)c(=O)c1Cl`, for which the activation is -0.2%.

On to `Cn1/c(=N\N=C2CCCCC2)sc2ccccc21`, for which the activation is 0.03%.

Take `COC(=O)c1ccc2snnc2c1`: the activation was -0.29%.

Consider `N#C/C(=C\C=C\c1ccccc1)c1nc2ccccc2[nH]1`, for which the activation is -5.39%.

With `CCCCc1c(O)cc(-c2ccccc2)n(Cc2ccccc2)c1=O`, the activation is -0.19%.

`Cn1cc(Cl)c(/C=C(\C#N)C(N)=O)n1`: the activation was -0.29%.

As to `O=C1C(Nc2ccccc2)=CC(c2ccc([N+](=O)[O-])cc2)N1c1ccccc1` (stereo not given), the activation is -0.41%.

With `Cc1cc(C(F)(F)F)nc2c(-c3noc(-c4ccccc4)n3)cnn12`, the activation was -0.99%.

Regarding `Cc1nc(-c2nnc(SCC(=O)c3ccc(F)cc3)n2C)cs1`, the activation is -0.64%.

As for `CCOC(=O)/C(C#N)=C/NNc1c(C)csc1C(=O)OC`, the activation was 0.05%.

Consider `O=C(Sc1ccccc1)c1ccc(C(F)(F)F)cc1`, for which the activation was -0.46%.

For `Cc1oc(C(C)(C)C)cc1C(=O)NC1Cc2ccccc2C1`, the activation is -0.44%.

With `Cn1c(=O)c2c(ncn2Cc2nnc(-c3ccccc3)o2)n(C)c1=O`, the activation is -0.05%.

Turning to `CCOC(=O)CCC(=O)OC(C(=O)c1ccccc1)c1ccccc1` (stereo not given), the activation was -0.16%.

Consider `N#Cc1cc([N+](=O)[O-])c(N2CCCC2)cc1N1CCCC1`, for which the activation is -0.6%.

Consider `S=C1NCN(CCCn2ccnc2)CN1`, for which the activation was 0.16%.

On to `O=C(O)c1ccccc1Nc1ccccc1F`, for which the activation is -0.29%.

For the compound `O=C(CN1C(=O)/C(=C/c2ccccc2Cl)N=C1c1ccccc1)c1ccccc1`, the activation is -0.14%.

In the case of `COc1ccc(CCN=C(C)c2cc(Cl)cc(Cl)c2O)cc1OC`, the activation is -0.13%.

Regarding `COc1cccc(NC(=S)NNC(=S)NC2CC3CCC2C3)c1` (stereo not given), the activation was -0.54%.

Consider `Cn1cc(Br)c(-c2cccc(NC(=O)c3ccccc3Cl)c2)n1`, for which the activation was -0.38%.

Regarding `O=C(Nc1ccc(Cl)cc1)c1csc(COc2ccc3nonc3c2)n1`, the activation was -0.05%.

Turning to `O=C(CSc1nnc(-c2ccncc2)o1)N1CCc2ccccc21`, the activation was -0.94%.

On to `CC(=O)N1C=CC(c2c[nH]c3ccccc23)C=C1`, for which the activation was -0.43%.

For the compound `O=S(=O)(CCSc1ccccc1NS(=O)(=O)c1cccs1)c1ccc(Cl)cc1`, the activation is -0.38%.

Consider `Cc1onc(-c2ccccc2Cl)c1NC(=O)N1c2ccc(F)cc2CCC1C` (stereo not given), for which the activation is -0.44%.

Take `CS(=O)(=O)c1csc(C(=O)NCc2cccnc2)c1Cl`: the activation is -0.31%.

On to `Cn1cnc([N+](=O)[O-])c1N1CCN(C(c2ccccc2)c2ccccc2)CC1`, for which the activation was -0.25%.

Consider `CCOC(=O)C(=CNNc1ccc(C(=O)O)cc1[N+](=O)[O-])C(=O)OCC`, for which the activation was -0.57%.

Turning to `CC(=O)N1c2ccccc2C=Cc2ccccc21`, the activation is -5.39%.

Regarding `CS(=O)(=O)Nc1ccc(/C(N)=N/OC(=O)c2cccs2)cc1`, the activation was -0.39%.

On to `NC(=S)N/N=C\Cc1nnnn1-c1ccc(Cl)cc1`, for which the activation is 0.16%.

As for `O=C(CN1CCOCC1)NNC(=O)c1cccs1`, the activation was -0.03%.

Turning to `COC(=O)c1sccc1S(=O)(=O)Nc1ccccc1Sc1ncnc2c(C)csc12`, the activation is -0.68%.

On to `N/C(=N\OCc1noc(-c2ccsc2)n1)c1ccc(C(F)(F)F)cc1`, for which the activation is -0.33%.

In the case of `COC(=O)c1sc(SC)c(-c2ccn[nH]2)c1C`, the activation was 0.4%.

Turning to `N#Cc1c(-c2cccs2)cc(-c2cccs2)nc1N`, the activation is -0.55%.

As to `CSc1sc(C(=O)Nc2cccc(Cl)c2)c(-c2cccs2)c1C#N`, the activation is -0.76%.

With `Cc1c(S(=O)(=O)N2CCOCC2)ccc(Cl)c1F`, the activation was -1.27%.

In the case of `Cn1c(S(=O)(=O)O)nc2ccccc21`, the activation is -0.35%.

Turning to `O=C(Nc1ccc(OC(F)F)cc1)Nc1coc(-c2ccccc2)c1`, the activation was -0.11%.

`O=C(Nc1ccccc1N1CCOCC1)NC1CCN(C(=O)OCc2ccccc2)CC1`: the activation is -0.87%.

For `c1ccc2c(-c3csc(-c4ccc5c(c4)OCCO5)n3)csc2c1`, the activation was -0.45%.

As for `O=c1[nH]/c(=C/c2ccc(OC(F)(F)F)cc2)c(=O)[nH]/c1=C/c1ccc(OC(F)(F)F)cc1`, the activation was -0.83%.

With `Cn1c(SCC(=O)c2ccc(Cl)cc2)nnc1-c1cnccc1C(F)(F)F`, the activation is -0.25%.

Regarding `CSc1cccc(NC(=O)C(=O)NCCc2ccccn2)c1`, the activation was -1.05%.

Consider `CNC(=S)NNC(=O)CSc1cccs1`, for which the activation is 1.08%.

`COC(=O)C(C#N)c1ccc(C(F)(F)F)cc1[N+](=O)[O-]` (stereo not given): the activation is -0.67%.

In the case of `N#CC(C#N)=Cc1cccn1-c1ccc(C(F)(F)F)cc1`, the activation was -0.29%.

In the case of `O=c1[nH]cc(Br)c(=O)[nH]1`, the activation was -0.83%.

`CCOc1c(N2CCCCC2)c(=O)c1=O`: the activation was -0.13%.

Take `NC(=O)C1CCN(CC(O)CSc2ccc(F)cc2)CC1` (stereo not given): the activation is -5.86%.

Consider `O=C(Nn1cnnc1)c1ccc([N+](=O)[O-])cc1`, for which the activation is -0.58%.

For `CC(=O)Nc1ccc(S(=O)(=O)NNc2c(Cl)cncc2Cl)cc1Cl`, the activation was -0.55%.

`O=C(O)/C=C/C(=O)Nc1ccc(NC(=O)c2ccccc2O)cc1`: the activation is 0.22%.

Regarding `COc1ccc(C(=O)NNC(=O)c2c(OC)cc(C(F)(F)F)cc2C(F)(F)F)cc1`, the activation was 0.11%.

As to `O=C(O)C1CC2CC1CCC2O` (stereo not given), the activation is -0.37%.

`O=c1[nH]c2ccccc2c(=O)n1CCSc1ccc(Cl)cc1`: the activation was -0.73%.

Turning to `CCOC(=O)c1c(C)nn(-c2ncccc2NC(=O)Nc2cccc(Cl)c2Cl)c1C`, the activation is -0.32%.

`Cc1cc(/C(N)=N/OC(=O)c2cccs2)c(-c2ccccc2)o1`: the activation is 2.72% (active).

For `CC(=O)Nc1ccc(F)cc1F`, the activation was 3.83% (active).

Consider `O=C(O)CC(CC(=O)Nc1cc(C(F)(F)F)ccc1N1CCOCC1)c1ccccc1` (stereo not given), for which the activation is -0.05%.

`CSc1nsc(SC)c1C(=O)NC(=O)NNc1ccc(F)c(Cl)c1`: the activation was -0.35%.

For `CCSC(=O)NCc1ccccc1`, the activation is -0.05%.

For `O=[N+]([O-])c1ccc(CSc2nnc(-c3ccncc3)o2)cc1`, the activation was 0.14%.

Regarding `CN(C)/C=C1/C(=O)NN=C1CSc1ccc(Cl)cc1`, the activation was -0.25%.

As to `O=C1c2ccccc2C(=O)N1CNc1ccc(C2CCCCC2)cc1`, the activation is -0.31%.

For `O=C(O)CC1(CC(=O)Nc2ccc(N3CCCCC3)cc2)CCCCC1`, the activation was -0.6%.

With `O=C(O)c1ccccc1N/C=C/[N+](=O)[O-]`, the activation was -0.62%.

Turning to `COc1cc(NC(=O)c2ncc(C(F)(F)F)cc2Cl)c(C(=O)O)cc1OC`, the activation is -0.4%.

As for `CC(C)(C)NC(=O)NCC(c1ccc[nH]1)C(F)(F)F` (stereo not given), the activation is -0.29%.

`CSc1ccc(Br)cc1`: the activation is 0.1%.

For the compound `N#Cc1nccnc1N1CCN(C(=O)c2ccccc2)CC1`, the activation was -0.2%.

Regarding `O=C(Nc1ccccc1)N1CCN(c2ncnc3sccc23)CC1`, the activation is -0.57%.

Turning to `CNC(=S)NNC(=O)c1cc(C)on1`, the activation was -0.11%.

For the compound `COc1ccc(NC(=S)Nc2ccc(F)cc2F)c([N+](=O)[O-])c1`, the activation is -0.83%.

For the compound `NC(=O)C1CCN(CC(O)COc2ccc(Cl)c(Cl)c2)CC1` (stereo not given), the activation was -0.63%.

As for `Clc1ccc(C2=NN(Cc3ccccc3)CC2)s1`, the activation is 0.29%.

Take `CCCC1NC(=O)NC(C)=C1C(=O)OCC` (stereo not given): the activation is -0.61%.

For the compound `CCOC(=O)C(=CNc1nc(-c2ccc(Cl)cc2)cs1)C(=O)OCC`, the activation is -0.64%.

Turning to `CCOC(=O)c1sc(SCCS(=O)(=O)c2ccc(Cl)cc2)c(C#N)c1-c1ccccc1`, the activation was -0.58%.

Consider `CCOC(=O)C(=CNc1cc(C(F)(F)F)ccc1NCc1ccccc1)C(=O)OCC`, for which the activation was -0.25%.

Turning to `O=C(Cn1nnc(N2CCOCC2)n1)N/N=C/c1ccc(-c2cccc([N+](=O)[O-])c2)o1`, the activation was -0.66%.

Regarding `CC(C)(C)c1cc(C(=O)/C=C2/NC(=O)CS2)no1`, the activation was 0.5%.

For `COc1ccc(Cc2nc(C(C)(C)C)cs2)cc1`, the activation was 0.28%.

On to `O=S(=O)(Oc1ccc(Cl)c(Cl)c1)c1c(Cl)sc(Cl)c1Br`, for which the activation was -0.59%.

With `Cc1nc(-c2ccccc2)sc1-c1nnc(C2CC2)o1`, the activation is -0.45%.

Turning to `Cc1ccc(S(=O)(=O)NNC(=O)CCc2nc(-c3ccc(Cl)cc3)no2)cc1`, the activation is 0.6%.

Take `CC(C)(C)c1csc(Sc2ccc([N+](=O)[O-])cc2[N+](=O)[O-])n1`: the activation is -0.69%.

On to `Cc1cc(C(=O)NCCNS(=O)(=O)c2ccc(Cl)cc2)c(C)o1`, for which the activation is -0.14%.

The values above are taken from PubChem BioAssay AID434982 (The Scripps Research Institute Molecular Screening Center, 2010).
